Experimental data: the supplement of paper PMC10849652
Targets with a hit are over-represented here; the source holds about 8,800 in all. About 0.5% of all pairs of compound and target were hits. Values without a mark were called inactive.

Tests used:
Experiment in all cases: log2 fold change, soluble protein after heating vs DMSO (PISA); higher = thermal stabilisation; K562 lysate, 10 uM; active = over 0.2 and 3.5 SD of the protein, either way, in both replicates (recomputed)
lapatinib = compound: CS(=O)(=O)CCNCc1ccc(-c2ccc3ncnc(Nc4ccc(OCc5cccc(F)c5)c(Cl)c4)c3c2)o1 [lapatinib]
Summary of the method: (§1)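 Quantification was by TMTpro 16plex LC-MS/MS with equalised channel sums, applied to the supernatant after 21,000xg for 90 min. Samples were crude K562 extract at 1 mg/mL protein in PBS pH 7.4 with 1 mM MgCl2, treated with 10 μM compound for 30 min, heated for 3 min across 48°C-58°C, pooled and brought to 0.5% NP-40 at 4°C. Values are log-two fold changes in thermal stability relative to solvent controls, from duplicates.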

pictilisib = compound: CS(=O)(=O)N1CCN(Cc2cc3nc(-c4cccc5[nH]ncc45)nc(N4CCOCC4)c3s2)CC1 [pictilisib]
Summary of the method: as §1

crizotinib = compound: C[C@@H](Oc1cc(-c2cnn(C3CCNCC3)c2)cnc1N)c1c(Cl)ccc(F)c1Cl [crizotinib]
Summary of the method: as §1

[1] = compound: C[C@H](C1=CC=C(C=C1)C(=O)NC2=C3C=CNC3=NC=C2)N
Summary of the method: as §1

duvelisib = compound: C[C@H](Nc1ncnc2nc[nH]c12)c1cc2cccc(Cl)c2c(=O)n1-c1ccccc1 [duvelisib]
Summary of the method: as §1

gandotinib = compound: Cc1cc(Nc2cc(CN3CCOCC3)c3nc(C)c(Cc4ccc(Cl)cc4F)n3n2)n[nH]1 [gandotinib]
Summary of the method: as §1

tozasertib = compound: Cc1cc(Nc2cc(N3CCN(C)CC3)nc(Sc3ccc(NC(=O)C4CC4)cc3)n2)n[nH]1 [tozasertib]
Summary of the method: as §1

doramapimod = compound: Cc1ccc(-n2nc(C(C)(C)C)cc2NC(=O)Nc2ccc(OCCN3CCOCC3)c3ccccc23)cc1 [doramapimod]
Summary of the method: as §1

bafetinib = compound: Cc1ccc(NC(=O)c2ccc(CN3CC[C@H](N(C)C)C3)c(C(F)(F)F)c2)cc1Nc1nccc(-c2cncnc2)n1 [bafetinib]
Summary of the method: as §1

[2] = compound: Cc1cccc(CC(=O)N2CCc3c2ccc(-c2cn(C)c4ncnc(N)c24)c3F)n1
Summary of the method: as §1

nilotinib = compound: Cc1cn(-c2cc(NC(=O)c3ccc(C)c(Nc4nccc(-c5cccnc5)n4)c3)cc(C(F)(F)F)c2)cn1 [nilotinib]
Summary of the method: as §1

[3] = compound: Cc1nc(Nc2n[nH]c3c2CN(C(=O)N[C@H](CN(C)C)c2ccccc2)C3(C)C)c2sccc2n1
Summary of the method: as §1

dasatinib = compound: Cc1nc(Nc2ncc(C(=O)Nc3c(C)cccc3Cl)s2)cc(N2CCN(CCO)CC2)n1 [dasatinib]
Summary of the method: as §1

[4] = compound: Cc1ncc(-c2ccnc(Nc3ccc(S(C)(=O)=O)cc3)n2)n1C(C)C
Summary of the method: as §1

[5] = compound: Cn1cc(-c2ccc3c(c2)CCN3C(=O)Cc2cccc(C(F)(F)F)c2)c2c(N)ncnc21
Summary of the method: as §1

quisinostat = compound: Cn1cc(CNCC2CCN(c3ncc(C(=O)NO)cn3)CC2)c2ccccc21 [quisinostat]
Summary of the method: as §1

tipifarnib = compound: Cn1cncc1[C@@](N)(c1ccc(Cl)cc1)c1ccc2c(c1)c(-c1cccc(Cl)c1)cc(=O)n2C [tipifarnib]
Summary of the method: as §1

[6] = compound: NC(=O)Nc1cc(-c2cccc(F)c2)sc1C(=O)N[C@H]1CCCNC1
Summary of the method: as §1

[7] = compound: NC(=O)c1cnc(N[C@@H]2CCCC[C@@H]2N)nc1Nc1cccc(-n2nccn2)c1
Summary of the method: as §1

[8] = compound: NC1(c2ccc(-c3nc4ccn5c(=O)[nH]nc5c4cc3-c3ccccc3)cc2)CCC1
Summary of the method: as §1

Chain of UniProt Q86T24 (Q86T24 whole entry, looked up): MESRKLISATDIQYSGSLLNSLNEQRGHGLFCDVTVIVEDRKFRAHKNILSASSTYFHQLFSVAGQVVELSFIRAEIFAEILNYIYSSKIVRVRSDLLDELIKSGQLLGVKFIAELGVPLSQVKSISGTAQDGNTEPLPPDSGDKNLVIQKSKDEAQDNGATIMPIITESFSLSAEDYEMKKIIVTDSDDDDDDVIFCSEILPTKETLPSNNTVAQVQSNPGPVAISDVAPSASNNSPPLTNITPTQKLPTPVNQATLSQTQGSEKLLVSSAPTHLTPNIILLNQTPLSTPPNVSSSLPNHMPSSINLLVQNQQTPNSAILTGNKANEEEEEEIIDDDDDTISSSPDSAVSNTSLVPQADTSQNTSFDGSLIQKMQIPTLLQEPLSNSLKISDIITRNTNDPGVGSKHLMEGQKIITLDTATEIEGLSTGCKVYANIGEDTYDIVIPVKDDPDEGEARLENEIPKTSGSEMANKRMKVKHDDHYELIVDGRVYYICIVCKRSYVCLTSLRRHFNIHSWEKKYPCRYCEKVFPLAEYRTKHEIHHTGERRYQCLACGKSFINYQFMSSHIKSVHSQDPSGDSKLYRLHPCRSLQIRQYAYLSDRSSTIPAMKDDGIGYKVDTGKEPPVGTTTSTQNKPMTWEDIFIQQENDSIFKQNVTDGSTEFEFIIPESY
Chain of UniProt Q9Y4P8 (Q9Y4P8 whole entry, looked up): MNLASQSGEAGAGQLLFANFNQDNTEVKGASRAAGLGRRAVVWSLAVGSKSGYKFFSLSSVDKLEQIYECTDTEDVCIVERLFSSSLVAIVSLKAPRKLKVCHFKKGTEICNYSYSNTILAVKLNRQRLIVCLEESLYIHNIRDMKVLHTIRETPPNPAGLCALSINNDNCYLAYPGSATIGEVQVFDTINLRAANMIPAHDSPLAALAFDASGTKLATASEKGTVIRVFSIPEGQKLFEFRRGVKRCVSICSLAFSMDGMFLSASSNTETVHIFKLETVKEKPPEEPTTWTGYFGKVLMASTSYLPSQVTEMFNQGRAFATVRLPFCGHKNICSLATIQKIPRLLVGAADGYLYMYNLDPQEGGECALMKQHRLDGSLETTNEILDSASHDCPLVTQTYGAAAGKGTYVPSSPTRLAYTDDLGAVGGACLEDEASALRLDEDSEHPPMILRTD
Chain of UniProt Q9H3U1 (Q9H3U1 whole entry, looked up): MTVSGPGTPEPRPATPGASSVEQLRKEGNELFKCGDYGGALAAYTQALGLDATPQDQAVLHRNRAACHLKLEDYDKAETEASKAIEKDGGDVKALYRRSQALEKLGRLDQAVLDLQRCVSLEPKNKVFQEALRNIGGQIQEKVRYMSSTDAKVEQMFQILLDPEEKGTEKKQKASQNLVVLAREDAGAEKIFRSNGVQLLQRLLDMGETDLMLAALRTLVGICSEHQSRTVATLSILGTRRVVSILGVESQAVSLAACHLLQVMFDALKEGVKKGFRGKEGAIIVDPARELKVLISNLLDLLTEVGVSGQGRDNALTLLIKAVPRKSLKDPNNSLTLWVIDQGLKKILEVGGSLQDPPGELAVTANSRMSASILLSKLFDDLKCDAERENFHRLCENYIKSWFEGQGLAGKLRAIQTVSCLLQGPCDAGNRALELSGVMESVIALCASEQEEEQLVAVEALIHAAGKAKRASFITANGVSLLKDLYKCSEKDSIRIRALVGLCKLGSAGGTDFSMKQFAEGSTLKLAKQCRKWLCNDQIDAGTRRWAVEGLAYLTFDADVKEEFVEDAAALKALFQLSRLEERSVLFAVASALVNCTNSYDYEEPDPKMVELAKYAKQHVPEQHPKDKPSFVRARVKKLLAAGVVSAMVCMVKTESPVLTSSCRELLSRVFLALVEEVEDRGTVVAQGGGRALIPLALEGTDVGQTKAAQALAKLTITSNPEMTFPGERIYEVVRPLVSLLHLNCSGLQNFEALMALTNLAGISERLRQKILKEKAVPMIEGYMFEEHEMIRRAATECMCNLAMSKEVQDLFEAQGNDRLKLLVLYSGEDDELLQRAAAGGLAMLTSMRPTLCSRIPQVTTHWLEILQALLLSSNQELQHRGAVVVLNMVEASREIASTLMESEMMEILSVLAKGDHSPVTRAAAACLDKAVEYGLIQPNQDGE
Chain of UniProt O75717 (O75717 whole entry, looked up): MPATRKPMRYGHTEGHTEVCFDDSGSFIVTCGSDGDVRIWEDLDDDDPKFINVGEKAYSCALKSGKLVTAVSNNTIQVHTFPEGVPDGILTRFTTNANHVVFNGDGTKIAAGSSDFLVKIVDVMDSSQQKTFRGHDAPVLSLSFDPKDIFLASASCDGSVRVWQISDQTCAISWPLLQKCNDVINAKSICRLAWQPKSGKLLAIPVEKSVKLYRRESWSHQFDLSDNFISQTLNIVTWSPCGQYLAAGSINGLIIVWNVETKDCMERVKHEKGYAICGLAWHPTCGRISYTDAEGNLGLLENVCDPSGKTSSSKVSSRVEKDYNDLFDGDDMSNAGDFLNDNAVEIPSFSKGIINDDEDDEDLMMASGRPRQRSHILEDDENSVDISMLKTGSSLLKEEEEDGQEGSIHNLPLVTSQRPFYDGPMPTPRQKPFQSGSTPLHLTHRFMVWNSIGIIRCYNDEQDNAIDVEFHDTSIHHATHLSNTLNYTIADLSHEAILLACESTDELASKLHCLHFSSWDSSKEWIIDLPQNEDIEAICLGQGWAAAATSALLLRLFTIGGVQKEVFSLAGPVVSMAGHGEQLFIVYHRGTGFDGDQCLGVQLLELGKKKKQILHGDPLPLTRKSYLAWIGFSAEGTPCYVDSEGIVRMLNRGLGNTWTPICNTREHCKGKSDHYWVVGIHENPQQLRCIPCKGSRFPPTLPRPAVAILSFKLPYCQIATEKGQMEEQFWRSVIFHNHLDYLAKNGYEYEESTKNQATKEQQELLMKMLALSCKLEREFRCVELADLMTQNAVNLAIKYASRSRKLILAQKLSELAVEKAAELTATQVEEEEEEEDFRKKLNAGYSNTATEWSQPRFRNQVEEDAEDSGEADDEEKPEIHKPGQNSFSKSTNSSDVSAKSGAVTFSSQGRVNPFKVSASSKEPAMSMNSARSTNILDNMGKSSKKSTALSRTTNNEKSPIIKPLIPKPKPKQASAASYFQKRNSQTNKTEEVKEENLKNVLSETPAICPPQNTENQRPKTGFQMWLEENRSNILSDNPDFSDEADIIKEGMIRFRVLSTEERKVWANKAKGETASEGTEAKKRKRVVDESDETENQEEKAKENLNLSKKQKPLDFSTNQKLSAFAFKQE
Chain of UniProt Q14191 (Q14191 whole entry, looked up): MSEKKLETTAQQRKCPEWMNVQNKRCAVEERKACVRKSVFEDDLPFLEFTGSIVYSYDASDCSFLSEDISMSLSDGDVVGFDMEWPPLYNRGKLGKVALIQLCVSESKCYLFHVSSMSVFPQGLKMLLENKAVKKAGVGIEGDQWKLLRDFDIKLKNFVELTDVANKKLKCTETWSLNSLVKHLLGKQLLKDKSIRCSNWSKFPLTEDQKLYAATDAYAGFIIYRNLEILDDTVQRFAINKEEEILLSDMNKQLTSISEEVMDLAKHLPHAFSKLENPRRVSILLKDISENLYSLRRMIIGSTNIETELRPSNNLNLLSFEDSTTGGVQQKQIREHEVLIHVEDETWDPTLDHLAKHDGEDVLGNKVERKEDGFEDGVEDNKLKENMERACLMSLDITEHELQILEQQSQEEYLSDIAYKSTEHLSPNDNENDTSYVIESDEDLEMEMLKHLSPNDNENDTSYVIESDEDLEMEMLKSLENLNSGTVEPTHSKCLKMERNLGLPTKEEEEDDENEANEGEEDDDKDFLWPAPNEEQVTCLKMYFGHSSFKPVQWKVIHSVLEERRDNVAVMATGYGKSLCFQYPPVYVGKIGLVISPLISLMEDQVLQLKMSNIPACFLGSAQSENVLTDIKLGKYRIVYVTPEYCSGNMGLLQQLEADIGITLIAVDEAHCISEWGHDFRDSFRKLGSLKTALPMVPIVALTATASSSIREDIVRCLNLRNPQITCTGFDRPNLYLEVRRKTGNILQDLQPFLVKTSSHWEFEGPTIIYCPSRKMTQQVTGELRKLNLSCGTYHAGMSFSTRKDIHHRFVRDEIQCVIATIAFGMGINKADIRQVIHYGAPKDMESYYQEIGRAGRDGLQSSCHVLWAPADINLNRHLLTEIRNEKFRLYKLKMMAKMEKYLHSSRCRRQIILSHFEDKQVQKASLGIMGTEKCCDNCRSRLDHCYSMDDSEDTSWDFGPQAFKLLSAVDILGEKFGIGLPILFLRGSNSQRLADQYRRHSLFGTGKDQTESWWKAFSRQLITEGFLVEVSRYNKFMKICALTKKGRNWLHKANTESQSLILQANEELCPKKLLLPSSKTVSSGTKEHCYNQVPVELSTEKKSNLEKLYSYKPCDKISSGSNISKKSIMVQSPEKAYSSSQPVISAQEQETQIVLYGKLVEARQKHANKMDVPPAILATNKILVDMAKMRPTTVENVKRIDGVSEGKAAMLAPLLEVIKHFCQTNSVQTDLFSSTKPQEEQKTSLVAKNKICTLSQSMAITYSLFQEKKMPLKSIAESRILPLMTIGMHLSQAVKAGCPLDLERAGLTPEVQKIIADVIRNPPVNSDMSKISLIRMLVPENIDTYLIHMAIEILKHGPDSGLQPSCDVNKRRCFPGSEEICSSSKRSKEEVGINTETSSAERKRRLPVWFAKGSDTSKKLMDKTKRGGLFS
Chain of UniProt Q9UK41 (Q9UK41 whole entry, looked up): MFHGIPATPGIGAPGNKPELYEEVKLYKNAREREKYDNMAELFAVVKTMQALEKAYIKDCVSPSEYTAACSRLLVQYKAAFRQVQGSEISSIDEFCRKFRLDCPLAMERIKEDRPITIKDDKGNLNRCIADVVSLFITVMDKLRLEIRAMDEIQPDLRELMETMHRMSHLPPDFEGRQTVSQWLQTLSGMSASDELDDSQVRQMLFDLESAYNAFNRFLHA

| Target | log2 fold change (lapatinib) | log2 fold change (pictilisib) | log2 fold change (crizotinib) | log2 fold change [1] | log2 fold change (duvelisib) | log2 fold change (gandotinib) | log2 fold change (tozasertib) | log2 fold change (doramapimod) | log2 fold change (bafetinib) | log2 fold change [2] | log2 fold change (nilotinib) | log2 fold change [3] | log2 fold change (dasatinib) | log2 fold change [4] | log2 fold change [5] | log2 fold change (quisinostat) | log2 fold change (tipifarnib) | log2 fold change [6] | log2 fold change [7] | log2 fold change [8] |
| --- | --- | --- | --- | --- | --- | --- | --- | --- | --- | --- | --- | --- | --- | --- | --- | --- | --- | --- | --- | --- |
| ZNF346 (UniProt Q9UL40) | 0.01 | -0.008 | 0.009 | -0.01 | -0.009 | -0.026 | 0.005 | 0.02 | -0.043 | -0.072 | -0.005 | 0.02 | -0.099 | 0.021 | 0.014 | -0.014 | 0.015 | 0.005 | 0.011 | 0.01 |
| YTHDF3 (UniProt Q7Z739) | -0.065 | 0.05 | 0.01 | -0.035 | 0.017 | 0.107 | -0.03 | 0.078 | -0.073 | 0.097 | -0.246 | -0.038 | 0.022 | 0.014 | -0.006 | -0.06 | -0.311 | 0.063 | -0.016 | -0.039 |
| UTP3 (UniProt Q9NQZ2) | 0.002 | -0.031 | -0.094 | -0.008 | 0.031 | -0.007 | -0.027 | 0.066 | -0.061 | 0.029 | -0.106 | 0.008 | -0.048 | -0.054 | -0.023 | 0.014 | 0.051 | 0.065 | 0.002 | 0 |
| USP10 isoform 2 (UniProt Q14694) | -0.01 | -0.015 | -0.03 | -0.024 | 0.009 | -0.046 | -0.014 | -0.016 | -0.014 | 0.028 | -0.022 | 0.013 | -0.058 | 0.013 | -0.013 | -0.081 | -0.007 | 0.034 | -0.011 | -0.012 |
| ZBTB33 (UniProt Q86T24) | 0.047 | 0.149 | -0.111 | -0.165 | -0.041 | 0.028 | 0.048 | 0.022 | 0.046 | 0.048 | -0.009 | 0.084 | -0.06 | -0.052 | 0.029 | -0.08 | -0.083 | 0.133 | 0 | -0.035 |
| VPS28 (UniProt Q9UK41) | 0.038 | -0.005 | 0.051 | -0.132 | -0.032 | 0.018 | -0.03 | -0.005 | 0.034 | 0.034 | -0.031 | 0.034 | 0.021 | 0.004 | 0.086 | 0.081 | 0.029 | -0.038 | 0.012 | -0.027 |
| WDHD1 (UniProt O75717) | -0.017 | -0.025 | -0.035 | 0.077 | 0.007 | -0.082 | -0.043 | 0.011 | 0.023 | -0.037 | -0.008 | 0.026 | -0.023 | 0.012 | 0.01 | -0.029 | -0.01 | 0.008 | 0.013 | 0.01 |
| WIPI2 (UniProt Q9Y4P8) | 0.006 | -0.024 | -0.02 | -0.086 | -0.008 | 0.089 | -0.003 | 0.098 | -0.025 | 0.035 | 0.032 | 0.043 | 0.007 | -0.018 | -0.004 | -0.054 | 0.011 | 0.053 | -0.005 | 0.021 |
| VPS54 (UniProt Q9P1Q0) | -0.018 | 0.068 | -0.296 | -0.263 | -0.012 | 0.399 | 0.047 | 0.066 | 0.431 | 0.395 | 0.013 | -0.041 | -0.112 | 0.205 | 0.146 | -0.409 (active) | -0.111 | 0.065 | 0.089 | -0.121 |
| WRN (UniProt Q14191) | -0.008 | 0.006 | -0.031 | -0.042 | -0.034 | -0.008 | 0.037 | 0.02 | -0.064 | 0.073 | -0.027 | -0.018 | -0.108 | -0.004 | 0.022 | -0.042 | -0.005 | 0.03 | 0.089 | -0.013 |
| ZMYM1 (UniProt Q5SVZ6) | 0.101 | -0.037 | -0.008 | -0.25 (active) | -0.04 | 0.226 | -0.021 | 0 | -0.097 | 0.284 (active) | 0.023 | -0.036 | 0.006 | -0.019 | 0.007 | -0.08 | -0.012 | 0.03 | 0.003 | 0.028 |
| ZC3H11A (UniProt O75152) | -0.09 | -0.046 | -0.071 | 0.222 | 0.013 | -0.12 | 0.016 | 0.013 | -0.113 | -0.134 | -0.021 | -0.006 | -0.021 | 0.041 | -0.022 | -0.094 | -0.007 | 0 | 0.004 | 0.035 |
| ZNF609 (UniProt O15014) | 0.023 | -0.054 | 0.026 | -0.028 | -0.042 | 0.16 | 0.024 | -0.064 | -0.111 | 0.187 | -0.14 | -0.023 | -0.014 | 0.001 | -0.044 | -0.006 | 0.01 | 0.061 | -0.015 | 0.003 |
| UNC45A (UniProt Q9H3U1) | -0.006 | -0.026 | -0.045 | 0.019 | -0.003 | -0.111 | 0 | 0.027 | -0.018 | 0.021 | -0.007 | 0.003 | -0.051 | 0.018 | 0.016 | -0.047 | -0.015 | 0.03 | 0.016 | -0.001 |
| USE1 (UniProt Q9NZ43) | -0.035 | 0.088 | -0.057 | 0.039 | -0.056 | -0.103 | 0.011 | 0.112 | -0.019 | 0.027 | -0.019 | 0.038 | 0.068 | 0.057 | 0.02 | 0.08 | -0.021 | 0.029 | -0.027 | 0.025 |
